Test results from PubChem BioAssay (Tox21).
Records with an inconclusive call do not appear. Values without a mark were called inactive. Activity calls are given as the source filed them. Calls come from the whole dose curve; as a rule, active = well fitted activation curve with a large enough effect in the repeat runs; inconclusive = weak or mixed curves; inactive = no such curve, though single readings can be large or run the other way. Positions of bridges follow the written chain, without caps; N, C: chain ends. Non-standard residues stand in square brackets, D forms with d. Residues, ends and D or L forms follow the SMILES beside them. ξ: configuration not given here. *: point of attachment. d(aThr) = C[C@@H](O)[C@@H](N)C(=O)O; ξThr(3R) = C[C@@H](O)C(N)C(=O)O; X3 = CC[C@@H](C)CCCCC(=O)*; dDab = NCC[C@@H](N)C(=O)O

Experiment: qHTS assay for small molecules that induce genotoxicity in human embryonic kidney cells expressing luciferase-tagged ATAD5 (AID 651632); note: nearly all actives have a fitted effect of over 15% in size
Conditions: HEK293T ATAD5-luciferase induction, 16 h; series mostly up to 83.3 µM; activation: at the top concentration
Outline: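 Reporter cells (HEK293T) express luciferase-tagged ATAD5, a protein that accumulates after DNA damage. Treat 16 hr at 37C/5% CO2, add Amplite, wait 30 min at RT, and read luminescence.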
% is set by controls: 0 for no effect and ±100 for the full control effect; potency is the fitted concentration of half-maximal effect.

Row | SMILES | activation | Potency
1 | Cc1cc(O)c2c(c1)O[C@@]1(C)CC[C@H]3C(C)(C)CCCC34CO[C@@H]2[C@H]41 (some centres undefined) | -9.76% | 
2 | COc1ccc(C2NC(=S)N3C(c4ccc(OC)c(OC)c4)NC(=S)N23)cc1OC (centres undefined) | -9.14% | 
3 | CC(CN(C)C)CN1c2ccccc2Sc2ccc(C(F)(F)F)cc21 (centres undefined) | -5.07% | 
4 | C[C@@H]1CCC2[C@@H](C)[C@@H](O)O[C@@H]3O[C@@]4(C)CC[C@@H]1[C@@]23OO4 (some centres undefined) | -15.9% | 
5 | CCc1ccc2c(c1)N(CC(C)CN(C)C)c1ccccc1S2 (centres undefined) | -16.1% | 
6 | CCCCCCCCCCCCCCCCCC[N+](C)(C)CCC[Si](OC)(OC)OC | -2.03% | 
7 | CCOC(=O)[C@H](CS)NCCN[C@@H](CS)C(=O)OCC | 5.24% | 
8 | CC1(C)S[C@@H]2[C@H](NC(=O)[C@H](NC(=O)N3CCN(S(C)(=O)=O)C3=O)c3ccccc3)C(=O)N2[C@H]1C(=O)O | 3.89% | 
9 | Cn1c(O)c(N=NC(N)=S)c2ccccc21 | 2.28% | 
10 | CC1=C[C@H](O)CC(C)(C)[C@H]1/C=C/C(C)=C/C=C/C(C)=C/C=C/C=C(C)/C=C/C=C(C)/C=C/C1=C(C)C[C@@H](O)CC1(C)C | 7.3% | 
11 | NCCC(=O)[N-][C@@H](Cc1cnc[nH]1)C(=O)O.[Zn] | 2.31% | 
12 | C#C[C@]1(O)CC[C@H]2[C@@H]3CCC4=CCCC[C@@H]4[C@H]3C(=C)C[C@@]21CC | -3.72% | 
13 | C=C1C(=C/C=C2\CCC[C@]3(C)[C@@H]([C@H](C)/C=C/[C@H](C)C(C)C)CC[C@@H]23)C[C@@H](O)C[C@@H]1O | -1.41% | 
14 | CC(=O)[C@@]1(O)CC[C@H]2[C@@H]3C=C(Cl)C4=CC(=O)CC[C@]4(C)[C@H]3CC[C@@]21C | -5.7% | 
15 | CC[C@@H](C)CCCCC(=O)N[C@H](CCN)C(=O)N[C@@H](C(=O)N[C@H](CCN)C(=O)N[C@@H]1CCNC(=O)C([C@@H](C)O)NC(=O)[C@@H](CCN)NC(=O)[C@@H](CCN)NC(=O)[C@@H](CC(C)C)NC(=O)[C@@H](Cc2ccccc2)NC(=O)[C@@H](CCN)NC1=O)[C@@H](C)O (stereo partly drawn) (X3-[dDab][d(aThr)][dDab][dDab][dDab][dF][dL][dDab][dDab][ξThr(3R)]; lactam 4-C) | 0.868% | 
16 | COc1ccccc1N1CCN(CCCC(=O)c2ccc(F)cc2)CC1 | -7.53% | 
17 | CCC(=O)Oc1ccc2c(c1)CC[C@@H]1[C@@H]2CC[C@]2(C)[C@@H](OC(=O)CC)CC[C@@H]12 | 1.31% | 
18 | CC(=O)Oc1cc(C)c(OC(C)=O)c2ccccc12 | -10.2% | 
19 | CC(C)(C)NC(=O)[C@H]1CC[C@H]2[C@@H]3CC=C4C=C(C(=O)O)CC[C@]4(C)[C@H]3CC[C@]12C | -0.722% | 
20 | Clc1ccc(COC(Cn2ccnc2)c2ccc(Cl)cc2Cl)c(Cl)c1 (centres undefined) | -7.98% [at 39.1 µM] | 

Row | SMILES | activation | Potency
21 | CCCCC[C@H](O)/C=C/[C@H]1[C@H](O)CC(=O)[C@@H]1CCCCCCC(=O)O | 2.29% [at 39.1 µM] | 
22 | CCOC(=O)C1=C(COCCN)NC(C)=C(C(=O)OC)C1c1ccccc1Cl (centres undefined) |  | inactive
23 | CN1CCN(CCCN2c3ccccc3Sc3ccccc32)CC1 | -2.59% | 
24 | CN[C@@H]1[C@@H](O)[C@@H](O[C@@H]2[C@@H](O)[C@H](OC3OC(CN)=CCC3N)[C@@H](N)C[C@H]2N)OC[C@]1(C)O (some centres undefined) | 2.71% [at 39.1 µM] | 
25 | CCC[C@@H]1C[C@@H](C(=O)N[C@@H]([C@H]2O[C@H](SC)[C@H](O)[C@@H](O)[C@H]2O)[C@H](C)Cl)N(C)C1 | -1.04% | 
26 | CCC[C@@]1(CCc2ccccc2)CC(O)=C([C@H](CC)c2cccc(NS(=O)(=O)c3ccc(C(F)(F)F)cn3)c2)C(=O)O1 | 1.46% | 
27 | CCCCCCC(=O)O[C@H]1CC[C@H]2[C@@H]3CCc4cc(O)ccc4[C@H]3CC[C@]12C | 3.86% | 
28 | CCC(=O)OCC(=O)[C@@]1(OC(=O)CC)[C@@H](C)C[C@H]2[C@@H]3CCC4=CC(=O)C=C[C@]4(C)[C@@]3(F)[C@@H](O)C[C@@]21C | -10.2% | 
29 | CCCC1([C@H](O)C/C=C/[C@H]2[C@H](O)CC(=O)[C@@H]2CCCCCCC(=O)OC)CCC1 | -7.6% | 
30 | C=C1C(=C/C=C2\CCC[C@]3(C)[C@@H]([C@H](C)CCCC(C)(C)O)CC[C@@H]23)C[C@@H](O)C[C@@H]1O | -11.3% | 
31 | CC[C@]1(O)CC2CN(CCc3c([nH]c4ccccc34)[C@@](C(=O)OC)(c3cc4c(cc3OC)N(C)[C@H]3[C@@](O)(C(N)=O)[C@H](O)[C@]5(CC)C=CCN6CC[C@]43[C@@H]65)C2)C1 (some centres undefined) |  | 3.35 µM (active)
32 | CCC(=O)NS(=O)(=O)c1ccc(-c2c(-c3ccccc3)noc2C)cc1 | 5% | 
33 | O=C1NCCN1c1ncc([N+](=O)[O-])s1 | -1.6% [at 39.1 µM] | 
34 | CCC(=O)NCCC1CCc2ccc3c(c21)CCO3 (centres undefined) | -1.42% | 
35 | CN1CCN(C2=Nc3ccccc3Cc3ccccc32)CC1 | -0.646% | 
36 | CCCCCCCCCCCCCCCC(=O)O[C@@H]1CC(C)=C(/C=C/C(C)=C/C=C/C(C)=C/C=C/C=C(C)/C=C/C=C(C)/C=C/C2=C(C)C[C@@H](OC(=O)CCCCCCCCCCCCCCC)CC2(C)C)C(C)(C)C1 | 2.41% | 
37 | O=C(Nc1ccc(Br)cc1)c1cc(Br)c(Br)s1 | 1.85% | 
38 | Cc1ccc(S(=O)(=O)NC(=O)N[C@@H](C)Cc2ccccc2)cc1 | 1.39% | 
39 | O=C(O)c1cc(N=Nc2ccc(O)c(C(=O)O)c2)ccc1O | -1.66% | 
